Hits are enriched below; roughly 4.6% of the tested compounds scored in any of these assays.
Vaccinia Venus: qHTS for Stage-Specific Inhibitors of Vaccinia Orthopoxvirus: Venus Reporter Primary qHTS; AID 720580, 2013; 330,000 compounds, 0.46% hits; Vaccinia virus Venus reporter expression, fluorescence; Potency, µM (top dose mostly 36.5 µM), inactives show at the highest dose activity change, negative = inhibition, most hits filed as inhibitors; calls by dose curve; tested in A549 cells; note: nearly all actives have a fitted effect of over 30% in size
Vaccinia mCherry: qHTS for Stage-Specific Inhibitors of Vaccinia Orthopoxvirus: mCherry Reporter Primary qHTS; Potency, µM (top dose mostly 36.5 µM), inactives show at the highest dose activity change, negative = inhibition, hits mostly inhibitors; Vaccinia virus mCherry reporter infection, fluorescence; 310,000 compounds, 0.63% hits; calls by dose curve; tested in A549 cells; note: nearly all actives have a fitted effect of over 35% in size
HCV inh: qHTS Assay for Inhibitors of Hepatitis C Virus (HCV); Potency, µM (top dose mostly 41.8 µM), for the others: top-dose activity change, negative = inhibition, most hits filed as inhibitors; AID 651820, 2012; Huh7.5.1 HCVcc-Cre infection, luciferase reporter, 44 h; 340,000 compounds, 3.4% hits; active = well fitted inhibition curve with a large enough effect; inconclusive = small, poorly fitted or top-dose-only effect, or another doubt; inactive = no such curve, though single readings can be large or run the other way
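Infectious HCVcc-Cre (~0.5 moi) was added to cells just after compound, with cells seeded 4 h earlier at 1,000 per well. Luciferase activity after 44 h culture reported infection; substrate was incubated 15 min at room temperature before reading.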
Marburg entry inh: qHTS for inhibitors of binding or entry into cells for Marburg Virus. Potency, µM (doses to about 37.8 µM), inactives show at the top dose activity change, negative = inhibition, most hits filed as inhibitors. AID 540276, 2011. Marburg virus pseudotyped entry inhibition, cell reporter. 300,000 compounds, 1.8% hits; calls by dose curve; tested in HEK293 cells
Lassa entry inh: qHTS for Inhibitors of binding or entry into cells for Lassa Virus. Potency, µM (highest dose often 37.9 µM), inactives show at the highest dose activity change, negative = inhibition, usual class: inhibitors. AID 540256, 2011. 300,000 compounds, 1.2% hits. Lassa virus pseudotype entry inhibition, cell reporter; calls by dose curve; tested in HEK293 cells; note: nearly all actives have a fitted effect of over 50% in size
* hit, by the source's call; i = inactive; ? = inconclusive; / = no result shown; ! = not confirmed by another sample; [ ] = dose if it differs, or a comment. % is set by controls: 0 for no effect and ±100 for the full control effect; potency is the fitted concentration of half-maximal effect.

SMILES	Vaccinia Venus	Vaccinia mCherry	HCV inh	Marburg entry inh	Lassa entry inh
Cc1ccc(Cn2ccc(NC(=O)CCSc3nc(-c4ccco4)cc(C(F)(F)F)n3)n2)cc1	?	/	11.2µM*	?	?
CCc1ccc(CN2CCC(C(=O)Nc3ccc(Oc4ccccc4)nc3)CC2)o1	-23.2%	i	11.2µM*	?	-26.9%[46.1 µM]
CCOC(=O)c1cc(C#N)c(N2CCN(C(=O)c3cccc(C(F)(F)F)c3)CC2)nc1C(F)(F)F	-2.1%	i	8.91µM*	5.01µM*	1.78µM*
Cc1nc(-c2cccc(NC(=O)c3ccco3)c2)cs1	-2.6%	-19.1%	-28.3%	?	7.7%[46.1 µM]
O=C(Nc1ccc(N2CCN(C(=O)c3ccccc3)CC2)c(Cl)c1)c1ccc(Br)o1	/	/	?	?	20.6µM*
CC(C)Oc1ccc(CNC(=O)CCCn2c(=O)c3cccn3c3ccccc32)cc1	-20.3%	-25.0%	/	/	19.2%[46.1 µM]
Cc1ccccc1NC(=O)Cn1nnc(C(=O)NCc2ccco2)c1N	3.98µM*	?	4.8%	?	-4.3%[46.1 µM]
CC1CCCN(C(=O)COC(=O)c2cc([N+](=O)[O-])ccc2N2CCOCC2)C1 (stereo unspecified)	-12.9%	i	31.6µM*	15.6%[46.1 µM]	13.3%
CC(C)(C)OC(=O)NCCCCCNC(=O)c1[nH]cnc1C(=O)Nc1ccc(Cl)cc1	?	11.2µM*	35.5µM*	/	/
CCCCCCCCCCCCCCCC(C)C1=NCCN1 (stereo unspecified)	-5.8%	-11.4%	/	/	/
O=[N+]([O-])c1ccc(/C=N/Nc2ccnc3cc(Cl)ccc23)o1	?	15.8µM*	?	?	-16.1%[46.1 µM]
O=C(Nc1scc(-c2ccccc2)c1C(=O)O)c1ccccc1F	3.3%	2.2%	13.6%	?	-10.9%[46.1 µM]
COc1ccc([N+](=O)[O-])cc1NCc1ccccc1	-18.8%	?	6.31µM*	22.9%	15.6%
CCCCN(CCCC)S(=O)(=O)c1ccc(NS(=O)(=O)c2ccc(NC(C)=O)cc2)cc1	-13.3%	-13.5%	16.3%	-4.3%	4.3%
CC(=O)C1=C(O)C(=O)N(c2cccc(C(=O)O)c2)[C@@H]1c1ccc(F)cc1	/	/	/	25.3%	/
Cc1ccccc1C(=O)Nc1ccc(Br)cn1	-30.0%	?	?	?	-20.5%
CSc1ccccc1OCc1cc(C(=O)N(Cc2nccn2C)C(C)C)no1	-16.5%	i	-2.9%	-12.9%	-1.2%
CCC(Oc1nc2ccccc2nc1-c1ccccc1NC(C)=O)C(=O)c1ccccc1 (stereo unspecified)	-9.7%	-13.8%	-28.1%	-7.9%	18.3µM*
COc1ccc(Br)cc1C(=O)Nc1cc(C)cc(C)c1	-9.0%	-14.9%	5.62µM*	19.0%	3.0%
CCc1ccc(Nc2n[n+](-c3ccccc3)c(-c3ccc(OCc4ccccc4)cc3)s2)cc1	?	i	?	/	/
CN1C(=O)/C(=C/c2cccc(Cl)c2)Sc2ccc(C(=O)N3CCOCC3)cc21	/	/	11.2µM*	/	/
O=C(CN1CCN(c2ccc(F)cc2)CC1)N1N=CCC1c1ccccc1 (stereo unspecified)	1.7%	i	11.2µM*	-8.9%	1.3%
COc1ccc(N(C(=O)c2ccco2)C(C(=O)NC2CCCCC2)c2cccs2)cc1OC (stereo unspecified)	-11.4%	/	5.1%	-3.1%	?
CN(c1cccc(NC(=O)c2ccc(C(C)(C)C)cc2)c1)S(C)(=O)=O	-20.1%	i	?	?	?
CS(=O)(=O)N1CCN(c2ccc(NC(=O)c3cc4ccccc4o3)cc2)CC1	/	/	8.4%	/	/
COc1ccc2cc(CNCc3nonc3C)c(N3CCCC(CO)C3)nc2c1 (stereo unspecified)	-4.3%	-12.4%	/	/	/
CC(=O)c1cccc(NCC(=O)Nc2cc(S(=O)(=O)N3CCCCC3)ccc2C)c1	-15.9%	-20.1%	11.2µM*	-15.8%	-12.8%
COc1cc([C@H]2C[C@H](C(F)(F)F)n3ncc(C(=O)O)c3N2)cc(OC)c1OC	/	/	/	-6.6%	/
COc1ccc(C2CC(c3ccccc3Br)=NN2c2ccc(S(N)(=O)=O)cc2)cc1 (stereo unspecified)	?	?	11.2µM*	/	/
CCc1cccc2c3c([nH]c12)[C@](CC)(CC(=O)O)OCC3	/	/	/	-18.6%	/

Source: PubChem (National Center for Advancing Translational Sciences (NCATS))
